HIF-2a block: blocks HIF-2a reporter activity; 786-0 RCC cells HIF-2a reporter, luciferase luminescence, overnight; inhibition, % at 18.8 µM; 360,000 tested, 0.72% active;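 active means inhibition of the luminescence signal of 40% or more relative to plate controls, in a single-dose primary screen at 18.75 µM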
CF NFkB inh: cystic fibrosis NF-kB activation inhibition; KKLEB NF-kB-GFP reporter, PAF-induced, GFP fluorescence overnight; inhibition, % at 5 µM; 360,000 tested, 0.86% active; AID 588850;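 active means at least 50% inhibition at 5 µM, scaled per plate between neutral and stimulator controls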;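 further: PAF is a Pseudomonas aeruginosa culture filtrate used as stimulus; plate controls were PAF-stimulated DMSO wells for no effect and unstimulated DMSO wells for full effect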
Shn3 3UTR inh: reduces Shn3 3'UTR luciferase signal in osteoblasts. Clone20 osteoblast Shn3 3'UTR firefly luciferase, 24 h. inhibition, % at 12.5 µM. 360,000 tested, 0.52% active. AID 588674;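 active means mean inhibition of at least 75% with every replicate also reaching 75%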;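 further: 0% = median of neutral control wells and 100% = pilot-screen positive control compound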
KKLEB tox: CF airway cell cytotoxicity counter-screen; activity change (cytotoxicity), % at 5 µM; KKLEB CF airway cells viability, ATPlite luminescence, overnight; hits give low values; cells stimulated with P. aeruginosa culture filtrate; 360,000 tested, 0.36% active;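 active means corrected activity change at or below -50% at 5 µM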
Peg3 prom inh: Peg3 promoter activity inhibition | AID 588405 | 360,000 tested, 1.7% active | HeLa PEG-Prom luciferase reporter, luminescence, overnight | inhibition, % at 20 µM;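 active means inhibition of at least 50% at 20 µM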
* = called active by the depositor. Shown are actives, neighbours in structure and some others; about 2.6% of the full set was active somewhere.

For O=C(COc1coc(CN2CCc3ccccc32)cc1=O)Nc1cccc(F)c1 the results were HIF-2a block 6.0, CF NFkB inh 64.0*, Shn3 3UTR inh -6.7, KKLEB tox -55.9* and Peg3 prom inh 13.7.
Screening CN(CC(=O)NCc1ccc2c(c1)OCO2)S(=O)(=O)c1ccc(Br)s1 returned HIF-2a block 1.9, CF NFkB inh 2.9, Shn3 3UTR inh 93.7*, KKLEB tox -1.9 and Peg3 prom inh -7.7.
For CCCCCC1(C(=O)OCC)CC(CSC(=N)N)OC1=O (stereo not drawn) the results were HIF-2a block 4.1, CF NFkB inh -18.5, Shn3 3UTR inh -1.3, KKLEB tox 24.2 and Peg3 prom inh 16.9.
`CCOc1ccc(Br)cc1C1=CC(=O)C[C@H](c2ccc(OC)cc2)C1` gave HIF-2a block 15.5, CF NFkB inh 36.5, Shn3 3UTR inh 93.5*, KKLEB tox -20.5 and Peg3 prom inh 23.6.
Screening Cn1c(=O)c2c(SCC(=O)N3CCCc4ccccc43)nc(CC(C)(C)C)nc2n(C)c1=O returned HIF-2a block 53.3*, CF NFkB inh 36.1, Shn3 3UTR inh -14.5, KKLEB tox -14.7 and Peg3 prom inh 23.4.
Screening CCN(CC)c1ccc(-c2c(C#N)c(N)nc(OC)c2C#N)cc1 returned HIF-2a block 12.1, CF NFkB inh 12.4, Shn3 3UTR inh 13.7, KKLEB tox -22.0 and Peg3 prom inh 53.5*.
`CC1(c2nnc(-c3cccc(Cl)c3)o2)CC(c2cccc([N+](=O)[O-])c2)=NO1` (stereo not drawn) gave HIF-2a block -6.9, CF NFkB inh 0.0, Shn3 3UTR inh 1.1, KKLEB tox 2.3 and Peg3 prom inh 4.0.
For Cc1ccc(-c2nc3ncccc3o2)cc1NC(=O)c1sc2ccccc2c1Cl the results were HIF-2a block 8.3, CF NFkB inh -1.8, Shn3 3UTR inh 85.3*, KKLEB tox -1.2 and Peg3 prom inh 78.0*.
Oc1ccccc1Nc1nc(NCc2ccccc2)c2ccccc2n1 was read as HIF-2a block -23.5, CF NFkB inh 2.2, Shn3 3UTR inh 89.2*, KKLEB tox -30.9 and Peg3 prom inh 19.1.
For O=C(Nc1ccc(F)cc1)c1ccccc1Oc1ccc(C(F)(F)F)cc1[N+](=O)[O-] the results were HIF-2a block 1.9, CF NFkB inh 16.1, Shn3 3UTR inh 60.8, KKLEB tox -14.2 and Peg3 prom inh 27.5.
Screening Cc1cc(N2CCC(C)CC2)c(F)cc1[N+](=O)[O-] returned HIF-2a block -20.2, CF NFkB inh 1.8, Shn3 3UTR inh 10.1, KKLEB tox -6.0 and Peg3 prom inh 17.5.
Screening C#CCOCCOCCOCCNc1nc(N2CCN(C(=O)CCCCCCCCCCNC(=O)[C@H](CCCCN)n3cc(C)nn3)CC2)nc(N2CCN(C(=O)CCCCCCCCCCNC(=O)[C@@H]([C@H](C)O)n3cc(C)nn3)CC2)n1 returned HIF-2a block 4.7, CF NFkB inh -3.2, Shn3 3UTR inh 9.7, KKLEB tox 11.4 and Peg3 prom inh 50.1*.
For O=C(COc1ccccc1-c1ccccc1)N/N=C/c1ccc2ccccc2c1 the results were HIF-2a block 20.9, CF NFkB inh 62.4*, Shn3 3UTR inh 13.5, KKLEB tox -38.8 and Peg3 prom inh 31.8.
`Cc1cc(=O)oc2cc(O)cc(O)c12` gave HIF-2a block 5.0, CF NFkB inh -8.8, Shn3 3UTR inh -8.6, KKLEB tox -10.2 and Peg3 prom inh -3.4.
`C(#Cc1ccccc1)C[N+]1(CC#Cc2ccccc2)CCCCC1` gave HIF-2a block 9.4, CF NFkB inh 3.9, Shn3 3UTR inh 86.0*, KKLEB tox -9.4 and Peg3 prom inh 14.0.
For O=[N+]([O-])c1ccc(S(=O)(=O)c2cccc(C(F)(F)F)c2)nc1 the results were HIF-2a block 51.6*, CF NFkB inh 88.6*, KKLEB tox -39.4 and Peg3 prom inh 99.6*.
Screening Cc1cccc(C)c1NC(=O)CN(C)C(=O)c1cc(S(=O)(=O)N(C)C)ccc1N1CCCC1 returned HIF-2a block 6.7, CF NFkB inh 16.1, Shn3 3UTR inh 86.6*, KKLEB tox -16.2 and Peg3 prom inh -0.7.
CC(Sc1nnc2c(n1)C1(C)CCC2C1(C)C)C(=O)Nc1ccccc1 (stereo not drawn) was read as HIF-2a block 21.1, CF NFkB inh -18.6, Shn3 3UTR inh -25.8, KKLEB tox -7.0 and Peg3 prom inh 15.7.
Cc1cc(C)cc(Nc2nc3ccccc3c(=O)[nH]2)c1 was read as HIF-2a block -29.3, CF NFkB inh 7.2, Shn3 3UTR inh -7.9, KKLEB tox 2.6 and Peg3 prom inh -43.6.
`Cc1cccc(C)c1NC(=O)C(CCc1ccccc1)N1CCN(C)CC1` (stereo not drawn) gave HIF-2a block -0.8.
`CSc1ccc(/C=N/n2c(C3CCCCC3)n[nH]c2=S)cc1` gave HIF-2a block -4.6, CF NFkB inh -0.5, Shn3 3UTR inh 3.9, KKLEB tox 16.1 and Peg3 prom inh 3.5.
COc1ccc(Nc2ccc3c(c2)=NC2(CCCCC2)[N+]=3[O-])cc1 was read as HIF-2a block -49.5, CF NFkB inh 63.8*, Shn3 3UTR inh -16.5, KKLEB tox -29.8 and Peg3 prom inh 95.2*.
COc1ccc(C2c3ccc4ccccc4c3Oc3ncn(Cc4ccco4)c(=N)c32)cc1OC (stereo not drawn) was read as HIF-2a block -8.8, CF NFkB inh 37.4, Shn3 3UTR inh 39.3, KKLEB tox -9.9 and Peg3 prom inh 42.4.
For O=C(COC(=O)/C=C/c1ccc(Cl)c(Cl)c1)NC1CCCC1 the results were HIF-2a block 6.0, CF NFkB inh -35.3, Shn3 3UTR inh 7.2, KKLEB tox -5.1 and Peg3 prom inh 13.5.
Cc1ccccc1NC(=O)CSc1nc2ncc(Cl)cc2[nH]1 was read as HIF-2a block -15.2, CF NFkB inh 18.4, Shn3 3UTR inh -5.6, KKLEB tox -7.1 and Peg3 prom inh 21.3.
For Cc1cc(C)c(S(=O)(=O)/N=C2\C=C(NS(=O)(=O)c3ccccc3)C(=O)c3ccccc32)c(C)c1 the results were HIF-2a block 7.6, CF NFkB inh 50.7*, Shn3 3UTR inh 9.2, KKLEB tox 21.1 and Peg3 prom inh 9.8.
CCCCN1/C(=C/c2ccc3ccccc3[n+]2CC)Sc2ccccc21 was read as HIF-2a block -33.4, CF NFkB inh -151.1, Shn3 3UTR inh 89.9*, KKLEB tox 3.6 and Peg3 prom inh 48.1.
`COc1ccccc1NS(=O)(=O)c1cc(C(=O)N2CCCC2)ccc1F` gave HIF-2a block 5.5, CF NFkB inh -16.1, Shn3 3UTR inh 2.5, KKLEB tox -11.9 and Peg3 prom inh 2.4.
Screening O=C(CCn1nc(-c2ccc(Cl)cc2)ccc1=O)N1CCN(c2ccc(F)cc2)CC1 returned HIF-2a block 14.5, CF NFkB inh -9.2, Shn3 3UTR inh 0.2, KKLEB tox -3.9 and Peg3 prom inh 23.8.
`O=C(c1cc(C2CC2)nn1-c1ccccc1)N1CCN(Cc2c(F)cccc2Cl)CC1` gave HIF-2a block 10.8, CF NFkB inh 10.9, Shn3 3UTR inh -17.5, KKLEB tox -2.7 and Peg3 prom inh 7.5.

Source: PubChem BioAssay (several laboratories)
